According to the supplement of paper PMC3342239:
Counter-ions that a name gives are not always drawn.

tested on: Saccharomyces cerevisiae; assay: fraction of cells in G1 phase (DNA content, flow cytometry); higher = more cells with unreplicated DNA (G1 delay); settings: temperature: 30 C; YPD; JTY2953 pdr5 snq2 (sensitized); drug added to: cultures diluted from stationary phase; 6-7 h
How it was run: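 S. cerevisiae in YPD at 30°C was treated with library drugs, with DMSO-only wells as reference. Sensitized JTY2953 cultures diluted 1∶200 from overnight received a final 20 µg/ml and were fixed after 6–7 h; other runs dosed dividing JTY2953 (fixed 6 h later) or BY4741 (4.33 h later). Ethanol-fixed cells were stained with SYTOX Green and 10,000 events read by flow cytometry. G1 fraction is the Dean-Jett-Fox G1 peak area over G1 plus G2/M areas.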

Compound	fraction of cells in G1 phase
CC(=O)OCC[N+](C)(C)C [Acetylcholine Cl] (136.789 µM)	0.483
O=C1CCC(N2C(=O)c3ccccc3C2=O)C(=O)N1 (stereo unspecified) [Thalidomide] (77.4486 µM)	0.464
OCCN(CCO)c1nc(N2CCCCC2)c2nc(N(CCO)CCO)nc(N3CCCCC3)c2n1 [Dipyridamole] (39.6324 µM)	0.535
CC(=O)NC[C@H]1CN(c2ccc(N3CCOCC3)c(F)c2)C(=O)O1 [Linezolid] (59.2849 µM)	0.526
Cc1oncc1C(=O)Nc1ccc(C(F)(F)F)cc1 [Leflunomide] (74.0157 µM)	0.555
CC(C)(C#N)c1cc(Cn2cncn2)cc(C(C)(C)C#N)c1 [Anastrozole] (68.1723 µM)	0.518
Nc1c2c(nc3ccccc13)CCCC2O (stereo unspecified) [Hydroxytacrine maleate] (93.3405 µM)	0.513
Cc1[nH]c(=O)c(C#N)cc1-c1ccncc1 [Milrinone] (94.6857 µM)	0.482
COc1ccc2cc(CCC(C)=O)ccc2c1 [Nabumetone] (87.6065 µM)	0.535
CC(=O)O[C@]1(C(C)=O)CC[C@H]2[C@@H]3C=C(C)C4=CC(=O)CC[C@]4(C)[C@H]3CC[C@@]21C [Megestrol acetate] (52.0129 µM)	0.575
N=c1ccn2c(n1)O[C@H]1[C@H](O)[C@@H](CO)O[C@H]12 [Cyclocytidine HCl] (88.8077 µM)	0.484
CN1CCCN=C1/C=C/c1cccs1 [Pyrantel pamoate] (33.6309 µM)	0.464
COc1cc2nc(N3CCN(C(=O)c4ccco4)CC3)nc(N)c2cc1OC [Prazosin HCl] (47.6417 µM)	0.487
CN1CCC(=C2c3ccccc3CC(=O)c3sccc32)CC1 [Ketotifen fumarate] (64.6343 µM)	0.496
C=C(CC)C(=O)c1ccc(OCC(=O)O)c(Cl)c1Cl [Ethacrynic acid] (65.9752 µM)	0.513
CN(C)C(=N)NC(=N)N [Metformin] (154.84 µM)	0.516
C=C1C[C@H]2[C@@H]3C=C(C)C4=CC(=O)CC[C@]4(C)[C@H]3CC[C@]2(C)[C@@]1(OC(C)=O)C(C)=O [Melengestrol acetate] (50.4374 µM)	0.569
O=C(O)C(=O)O.[NH-][C@@H]1CCCC[C@H]1[NH-].[Pt+2] [Oxaliplatin] (50.3396 µM)	0.493
Nc1nc(O)c2ncn(CCC(CO)CO)c2n1 [Penciclovir] (78.9694 µM)	0.461
NCCC(O)(P(=O)(O)O)P(=O)(O)O [Pamidronic acid] (85.0806 µM)	0.476
CCn1cc(C(=O)O)c(=O)c2cc(F)c(N3CCNCC3)nc21 [Enoxacin] (62.4364 µM)	0.512
CCN1CCN(C(=O)N[C@@H](C(=O)N[C@@H]2C(=O)N3[C@@H]2SC(C)(C)[C@@H]3C(=O)O)c2ccccc2)C(=O)C1=O [Piperacillin] (38.6425 µM)	0.462
CN1CCN(C2=Nc3ccccc3Sc3ccc(Cl)cc32)CC1 [Clothiapine] (58.1596 µM)	0.431
CCOc1ccccc1OCCN[C@H](C)Cc1ccc(OC)c(S(N)(=O)=O)c1 [Tamsulosin HCl] (48.9571 µM)	0.507
O=C(O)CCC(=O)c1ccc(-c2ccccc2)cc1 [Fenbufen] (78.6509 µM)	0.572
CC1=Nc2ccc(Cl)cc2S(=O)(=O)N1 [Diazoxide] (86.7024 µM)	0.516
